Consider 18 compounds from PubChem BioAssay (NCATS).

A number with no mark means an inactive call. Inconclusive results are not listed. Activity calls are given as the source filed them. Unless noted, calls come from the whole dose curve; as a rule, active = well fitted curve in the direction sought with a large enough effect; inconclusive = small, poorly fitted or top-dose-only effect, or another doubt; inactive = no such curve, though single readings can be large; an effect the other way counts as inactive or inconclusive.

Test [1] is described as follows: Cell Viability - Mesenchymal (AID 546).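 For activity change, negative = cytotoxicity: 0% = DMSO only and -100% = 100 µM tamoxifen.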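 Note: cells exposed to compound for 40 hours before reading.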 Note: potency is the fitted concentration of half-maximal effect. Conditions: mesenchymal cells viability, qHTS; activity change, negative = cytotoxicity: at 91.7 µM (top of the series). The gist of the method: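 AC50 values reflect the drop in intracellular ATP in a human kidney mesenchymal line derived from normal glomeruli. Treatment lasts 40 hr at 37 °C in complete medium, and the signal comes from CellTiter-Glo luminescence.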

Test [2] in a line: Cellular Toxicity (caspase-3) HepG2 (AID 654).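 For caspase-3 activation: cells exposed to compound for 16 hours before reading; 0% = DMSO alone and 100% = caspase signal from 100 µM tamoxifen.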 Note: potency is the fitted concentration of half-maximal effect. The gist of the method:
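HepG2 cells (1500/well) in complete medium were treated with compounds for 16 hr at 37 °C. Caspase-3/7 activity was then read as luminescence from peptide-aminoluciferin cleavage. AC50 came from Hill fits, normalized to DMSO and 100 uM tamoxifen.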

Test [3] is described as follows: Cellular Toxicity (caspase-3) Jurkat (AID 655).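 Note: cells exposed to compound for 16 h at 37 °C before reading.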 Note: potency is the fitted concentration of half-maximal effect. The gist of the method: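 Jurkat cells (5000/well) in complete medium exposed 16 h at 37 C; caspase-3/7 activity read by Caspase-Glo luminescence after 20 min at room temperature. Normalized to DMSO and 100 uM tamoxifen; AC50 from Hill fits.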
The nature of test [4]: Cellular Toxicity (caspase-3) HUV-EC-C (AID 656).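 Note: 0% = DMSO basal and 100% = 100 µM tamoxifen.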 The gist of the method: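 HUV-EC-C cells (1000/well) in complete medium, compound-treated 16 h at 37 °C; caspase-3/7 activity read by Caspase-Glo 3/7 luminescence. Normalized to DMSO (basal) and 100 uM tamoxifen (100%); AC50 from Hill-equation concentration-response fits.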
Test [5] in a line: Cellular Toxicity (caspase-3) SHSY5Y (AID 657). Note: potency is the fitted concentration of half-maximal effect. The gist of the method:
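SH-SY5Y human neuroblastoma cells, 1500/well, exposed to compound for 16 hours at 37 °C in complete medium. Caspase-3/7 activity read by Caspase-Glo luminescence after 1 hr at room temperature, normalized to DMSO and 10 uM staurosporine; AC50 from Hill fit.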

Test [6] can be described thus: Cellular Toxicity (caspase-3) BJ (AID 658).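 Note: 0% = DMSO basal and 100% = 10 µM staurosporine.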 The gist of the method: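 Readout: Caspase-Glo 3/7 luminescence increase in BJ cells after 16 hr treatment at 37 °C. Staurosporine and tamoxifen served as positive controls; AC50 values came from Hill modelling of data normalized to DMSO and 10 uM staurosporine.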
Test [7] is described as follows: Cellular Toxicity (caspase-3) MRC-5 (AID 659).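 For caspase-3 activation: 0% = DMSO basal and 100% = 10 µM staurosporine.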 Note: potency is the fitted concentration of half-maximal effect. The following applies: Potency: caspase-3 activation. The gist of the method:
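Concentration-dependent caspase 3/7 activation is measured in human normal lung fibroblasts (MRC-5) following 16-hour treatment. AC50 values come from standard Hill-equation modeling of luminescence normalized to DMSO and 10 uM staurosporine.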

Test [8] can be described thus: Cellular Toxicity (caspase-3) Mesangial (AID 660).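 Note: cells exposed to compound for 16 h before the caspase read.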 The gist of the method: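 Human renal glomerular mesangial cells (1000/well) were treated with compounds for 16 h at 37 °C in complete medium, then caspase 3/7 activity was read by Caspase-Glo luminescence. Data were normalized to DMSO and 100 uM tamoxifen; AC50 from Hill fits.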
Test [9] is described as follows: Cellular Toxicity (caspase-3) SK-N-SH (AID 661).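 For caspase-3 activation: 0% = DMSO basal and 100% = 10 µM staurosporine.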 Note: potency is the fitted concentration of half-maximal effect. The gist of the method:
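SK-N-SH human neuroblastoma cells (1500/well) were treated with compounds for 16 hr at 37 °C in complete medium; caspase 3/7 activity was read by Caspase-Glo luminescence. AC50 came from Hill fits of data normalized to DMSO and 10 uM staurosporine.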

The target in test [10] is 3',5'-cyclic-AMP phosphodiesterase 4B (Homo sapiens) (UniProt Q07343). Nature of the test: qHTS Assay for Inhibitors of PDE-IV (AID 607; active = well fitted activation curve with a large enough effect in the main read-out, with a control signal flat, not every such curve was filed as active; note: % of control where 0% means no effect). The gist of the method:
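ACTOne HEK293 cells carry a modified cAMP-gated CNG channel and express endogenous PDE4; plated 1000 cells/well, compounds up to 22.9 uM final. Membrane-potential dye fluorescence (ex 535/em 590) was read; parental cells received 10 uM forskolin + 100 uM RO 20-1724.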

3',5'-cyclic-AMP phosphodiesterase 4B (Homo sapiens), sequence (Q07343 whole entry, looked up): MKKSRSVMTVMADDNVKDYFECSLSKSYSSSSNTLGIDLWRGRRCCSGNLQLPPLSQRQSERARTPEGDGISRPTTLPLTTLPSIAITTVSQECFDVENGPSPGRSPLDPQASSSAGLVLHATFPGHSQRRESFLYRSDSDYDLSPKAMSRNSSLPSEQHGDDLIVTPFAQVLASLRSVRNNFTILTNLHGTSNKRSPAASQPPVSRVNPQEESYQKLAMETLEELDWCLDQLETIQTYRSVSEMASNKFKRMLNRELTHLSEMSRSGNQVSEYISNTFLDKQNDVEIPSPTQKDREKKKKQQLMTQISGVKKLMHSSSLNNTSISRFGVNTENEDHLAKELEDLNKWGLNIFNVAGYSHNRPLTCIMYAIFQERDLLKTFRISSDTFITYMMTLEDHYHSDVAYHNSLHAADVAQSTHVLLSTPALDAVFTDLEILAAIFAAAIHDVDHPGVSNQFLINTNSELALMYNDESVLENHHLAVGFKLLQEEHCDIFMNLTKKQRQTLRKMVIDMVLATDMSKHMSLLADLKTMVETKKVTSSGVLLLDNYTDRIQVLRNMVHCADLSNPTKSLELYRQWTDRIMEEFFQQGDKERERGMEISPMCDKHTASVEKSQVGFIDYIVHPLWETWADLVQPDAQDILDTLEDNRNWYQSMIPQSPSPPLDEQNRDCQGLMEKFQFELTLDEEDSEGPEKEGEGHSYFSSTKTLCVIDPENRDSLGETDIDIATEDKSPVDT

On to `CC(=O)Oc1ccc(C(c2ccc(OC(C)=O)cc2)c2ccccn2)cc1`, for which, in test [1], the activity change, negative = cytotoxicity is -3.78%. The Potency result in test [2], in test [3], in test [5], in [7] and in [9] was “inactive” each time. Also, the compound was classed as inactive in [4], in test [6] and in test [8].
For the compound `CC(C)(C)CC(C)(C)c1ccc(OCCOCC[N+](C)(C)Cc2ccccc2)cc1`, the activity change, negative = cytotoxicity in test [1] was -104% (active). Also, the Potency is 50.1 µM (active) in test [2] and 31.6 µM (active) in test [7]. Also, the Potency entry in test [5] is “inactive”.
Regarding `Cc1ccnc(NS(=O)(=O)c2ccc(N)cc2)n1`, in test [10], the result was inactive.
With `C[C@]12CC[C@@H]3c4ccc(O)cc4CC[C@H]3[C@@H]1CC[C@@H]2O`, the activity change, negative = cytotoxicity in [1] is -23.1%. The Potency entry in test [2], in test [3], in [5], in [7] and in test [9] was “inactive” in each case. Further, the result in [4], in [6] and in test [8] was inactive.
Take `O=C(O)CCCCC(=O)O`: the activity change, negative = cytotoxicity in [1] is 3.41%. Besides, the Potency entry in test [2], in test [3], in test [5], in test [7] and in test [9] was “inactive” each time. The compound was classed as inactive in test [4], in test [6] and in [8].
`COc1cccc2c1C(=O)c1c(O)c3c(c(O)c1C2=O)C[C@@](O)(C(=O)CO)C[C@@H]3O[C@H]1C[C@H](N)[C@H](O)[C@H](C)O1`: the Potency in test [3] was 0.02 µM (active); in test [5] it was 0.0158 µM (active); in test [9] it was 0.251 µM (active). Also, the result in test [4], in [6] and in test [8] was inactive. Moreover, the Potency result in [7] was “inactive”.
As to `CC(=O)O[C@]1(C(C)=O)CC[C@H]2[C@@H]3C[C@H](C)C4=CC(=O)CC[C@]4(C)[C@H]3CC[C@@]21C`, the activity change, negative = cytotoxicity in test [1] is -6.64%. The Potency result in test [2], in test [5], in [7] and in test [9] was “inactive” each time. For the same compound, the compound was called inactive in test [4], in test [6] and in test [8].
As to `O=C(O)c1cc2cc(Cc3cccnc3)ccc2o1`, the outcome in test [10] was inactive.
Consider `NC(=NCCCCCCN=C(N)/N=C(\N)Nc1ccc(Cl)cc1)/N=C(\N)Nc1ccc(Cl)cc1`, for which, in [1], the Potency is 31.6 µM (active). Also, the Potency result in [2], in test [3], in [5], in test [7] and in [9] was “inactive” throughout. The outcome in test [4], in [6] and in test [8] was inactive.
Take `Oc1c(I)cc(Cl)c2cccnc12`: the Potency entry in test [2], in [5], in test [7] and in test [9] was “inactive” in each case. For the same compound, the result in test [4], in [6] and in [8] was inactive.
On to `O=C1OC(c2ccc(O)cc2)(c2ccc(O)cc2)c2ccccc21`, for which, in test [1], the activity change, negative = cytotoxicity is -12.7%. Further, the Potency result in test [2], in test [3], in test [5], in test [7] and in test [9] was “inactive” throughout. Further, the compound was classed as inactive in test [4], in test [6] and in test [8].
Turning to `Nc1ccc(C(=O)O)cc1`, the activity change, negative = cytotoxicity in test [1] is -3.72%. The Potency result in [2], in test [3], in test [5], in test [7] and in test [9] was “inactive” in each case. Further, the compound was classed as inactive in test [4], in test [6] and in test [8].
Take `Oc1ccc(Cl)cc1Sc1cc(Cl)ccc1O`: the compound was classed as inactive in [10], in test [4], in test [6] and in test [8]. Moreover, the Potency entry in test [2], in test [5], in test [7] and in test [9] was “inactive” each time.
On to `CN1CCN(CCCN2c3ccccc3Sc3ccc(S(=O)(=O)N(C)C)cc32)CC1`, for which the compound was called inactive in test [10].
Consider `CN(C)CC/C=C1\c2ccccc2Sc2ccc(Cl)cc21`, for which the outcome in [10] was inactive.
Turning to `O=C(CCCN1CCC(O)(c2ccc(Br)cc2)CC1)c1ccc(F)cc1`, the compound was classed as inactive in test [10].
With `C[C@H](O)C(=O)Nc1c(I)c(C(=O)NC(CO)CO)c(I)c(C(=O)NC(CO)CO)c1I`, the compound was classed as inactive in test [10].
On to `CN1[C@@H]2CC[C@H]1CC(OC(=O)c1c[nH]c3ccccc13)C2` (stereo not given in full), for which, in test [10], the call was inactive.
